The results in this text go back to PMC8384837, “Expanding the binding specificity for RNA recognition by a PUF domain”.

Positions count from the first letter of the chain named.

Test in all cases: yeast three-hybrid, YBZ-1, SC-Leu-His + 0.5 mM 3-AT, 4 days
Holding throughout (conditions): tags: N-Gal4 AD-HA kept; label: inside an RPR1-promoter hybrid RNA with tandem MS2 sites; ssRNA

The target of one assay is PUM1 PUF domain R4-APC (Homo sapiens, UniProt Q14671 828-1176, N971A;H972P;Q975C). Summed up:
(§1)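 Matching RNA elements and Pumilio-1 PUF domain libraries, randomized at the three base-contacting residues of every repeat, were co-expressed from a centromeric plasmid in strain YBZ-1 (LexA–MS2 coat fusion, HIS3 reporter). The repeat regions were PCR-amplified and Illumina-sequenced from cells grown four days on SC-Leu (input) or SC-Leu-His + 0.5 mM 3-AT (selection). The interaction score is the log change in variant frequency from input to selection. It is computed in log2, with a pseudocount of 1 for absent variants.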

In another assay the target is T1, PUM1 PUF domain R6-CFF (Homo sapiens, UniProt Q14671 828-1176, N1043C;Y1044F;Q1047F).
T1 sequence: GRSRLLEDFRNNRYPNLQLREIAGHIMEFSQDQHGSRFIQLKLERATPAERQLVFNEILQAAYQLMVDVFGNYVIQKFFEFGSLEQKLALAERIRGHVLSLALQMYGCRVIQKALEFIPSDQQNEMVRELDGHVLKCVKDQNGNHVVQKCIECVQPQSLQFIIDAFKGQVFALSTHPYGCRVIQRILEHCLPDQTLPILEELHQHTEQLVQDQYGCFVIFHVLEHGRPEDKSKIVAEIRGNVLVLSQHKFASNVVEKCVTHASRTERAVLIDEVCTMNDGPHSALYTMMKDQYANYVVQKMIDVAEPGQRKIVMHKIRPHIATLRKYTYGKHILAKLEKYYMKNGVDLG
Summed up: as §1

The next assay addresses PUM1 PUF domain R8-SHR (Homo sapiens, UniProt Q14671 828-1176, N1122S;Y1123H;Q1126R). Summed up:
as §1

A further assay deals with PUM1 PUF domain R2-NFP (Homo sapiens, UniProt Q14671 828-1176, Y900F;Q903P). An outline of the steps:
as §1

The target of the next assay is PUM1 PUF domain R5-SRT (Homo sapiens, UniProt Q14671 828-1176, C1007S;Q1011T). Summed up: as §1
The target in the next assay is T2, PUM1 PUF domain R6-NYW (Homo sapiens, UniProt Q14671 828-1176, Q1047W).
T2 sequence: T1 sequence with C216N, F217Y, F220W
Summed up: as §1

The target of another assay is PUM1 PUF domain R5-RRH (Homo sapiens, UniProt Q14671 828-1176, C1007R;Q1011H). Summed up:
as §1

In another assay the target is PUM1 PUF domain R3-APD (Homo sapiens, UniProt Q14671 828-1176, C935A;R936P;Q939D). Summed up: as §1
Sequence of PUM1 PUF domain R3-APD (Q14671 828-1176 C935A/R936P/Q939D): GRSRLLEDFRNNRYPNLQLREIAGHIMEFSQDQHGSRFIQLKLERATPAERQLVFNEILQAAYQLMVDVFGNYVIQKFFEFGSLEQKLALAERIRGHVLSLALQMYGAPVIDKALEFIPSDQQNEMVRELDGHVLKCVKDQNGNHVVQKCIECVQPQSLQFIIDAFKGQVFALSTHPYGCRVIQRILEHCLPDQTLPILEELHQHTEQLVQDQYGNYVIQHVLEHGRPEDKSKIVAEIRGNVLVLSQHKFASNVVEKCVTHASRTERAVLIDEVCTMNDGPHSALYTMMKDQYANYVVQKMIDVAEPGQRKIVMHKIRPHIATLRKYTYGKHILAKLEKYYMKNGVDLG
In a further assay the target is PUM1 PUF domain R8-RWW (Homo sapiens, UniProt Q14671 828-1176, N1122R;Y1123W;Q1126W). An outline of the steps:
as §1

Another assay has as its target PUM1 PUF domain R5-DCR (Homo sapiens, UniProt Q14671 828-1176, C1007D;R1008C;Q1011R). An outline of the steps: as §1
The target in a further assay is PUM1 PUF domain R5-KLE (Homo sapiens, UniProt Q14671 828-1176, C1007K;R1008L;Q1011E). Summed up:
as §1

A further assay has as its target PUM1 PUF domain R1-KTS (Homo sapiens, UniProt Q14671 828-1176, S863K;R864T;Q867S). An outline of the steps:
as §1

In the next assay the target is PUM1 PUF domain R1-GYR (Homo sapiens, UniProt Q14671 828-1176, S863G;R864Y;Q867R). An outline of the steps:
as §1

For the next assay, the target named is PUM1 PUF domain R5-NSV (Homo sapiens, UniProt Q14671 828-1176, C1007N;R1008S;Q1011V). Summed up: as §1

Sequence of PUM1 PUF domain R4-APC (Q14671 828-1176 N971A/H972P/Q975C): as the sequence (Q14671 828-1176 C935A/R936P/Q939D) above, with A108C, P109R, D112Q, N144A, H145P, Q148C counted along it
Sequence of PUM1 PUF domain R5-RRH (Q14671 828-1176 C1007R/Q1011H): as the sequence (Q14671 828-1176 C935A/R936P/Q939D) above, with A108C, P109R, D112Q, C180R, Q184H counted along it
Sequence of PUM1 PUF domain R1-GYR (Q14671 828-1176 S863G/R864Y/Q867R): as the sequence (Q14671 828-1176 C935A/R936P/Q939D) above, with S36G, R37Y, Q40R, A108C, P109R, D112Q counted along it
Sequence of PUM1 PUF domain R8-RWW (Q14671 828-1176 N1122R/Y1123W/Q1126W): as the sequence (Q14671 828-1176 C935A/R936P/Q939D) above, with A108C, P109R, D112Q, N295R, Y296W, Q299W counted along it

On to “GGCUAGAACUAGUGGAUCCCCCGGCGCCCGGCGGCUCGAGCCCGGGUAAGUGUAUAUAGUCUGCAUGCCGCCGGGCGCCAUGCCUGCAGGUCGACUCUAGAAAACAUG”, for which, in the assay with PUM1 PUF domain R4-APC, the binding signal is 3.17 log2 enrichment (interaction score).
“GGCUAGAACUAGUGGAUCCCCCGGCGCCCGGCGGCUCGAGCCCGGGUAAGUGUAAAUAGUCUGCAUGCCGCCGGGCGCCAUGCCUGCAGGUCGACUCUAGAAAACAUG”: the binding signal with PUM1 PUF domain R6-CFF is 4.85 log2 enrichment (interaction score); with PUM1 PUF domain R8-SHR it was 4.08 log2 enrichment (interaction score); in the assay with PUM1 PUF domain R2-NFP, 2.11 log2 enrichment (interaction score); in the assay with PUM1 PUF domain R5-SRT, 3.34 log2 enrichment (interaction score); in the assay with PUM1 PUF domain R6-NYW, 2.24 log2 enrichment (interaction score); with PUM1 PUF domain R5-RRH, 1.96 log2 enrichment (interaction score). In addition, the binding signal was 4.44 log2 enrichment (interaction score) in the assay with PUM1 PUF domain R3-APD, 4.93 log2 enrichment (interaction score) with PUM1 PUF domain R8-RWW and 4.14 log2 enrichment (interaction score) in the assay with PUM1 PUF domain R4-APC.
“GGCUAGAACUAGUGGAUCCCCCGGCGCCCGGCGGCUCGAGCCCGGGUAAGUGUCAAUAGUCUGCAUGCCGCCGGGCGCCAUGCCUGCAGGUCGACUCUAGAAAACAUG”: the binding signal is 2.94 log2 enrichment (interaction score) with PUM1 PUF domain R5-DCR, 5.37 log2 enrichment (interaction score) with PUM1 PUF domain R5-KLE and 5.57 log2 enrichment (interaction score) in the assay with PUM1 PUF domain R5-RRH.
In the case of “GGCUAGAACUAGUGGAUCCCCCGGCGCCCGGCGGCUCGAGCCCGGGUAAGUGUAAAUCGUCUGCAUGCCGCCGGGCGCCAUGCCUGCAGGUCGACUCUAGAAAACAUG”, the binding signal with PUM1 PUF domain R1-KTS is 4.91 log2 enrichment (interaction score); in the assay with PUM1 PUF domain R1-GYR, 4.99 log2 enrichment (interaction score).
As to “GGCUAGAACUAGUGGAUCCCCCGGCGCCCGGCGGCUCGAGCCCGGGUAAGUGUGAAUAGUCUGCAUGCCGCCGGGCGCCAUGCCUGCAGGUCGACUCUAGAAAACAUG”, the binding signal was 0.18 log2 enrichment (interaction score) with PUM1 PUF domain R5-NSV and 1.47 log2 enrichment (interaction score) with PUM1 PUF domain R5-RRH.
Consider “GGCUAGAACUAGUGGAUCCCCCGGCGCCCGGCGGCUCGAGCCCGGGUAAGUGUACAUAGUCUGCAUGCCGCCGGGCGCCAUGCCUGCAGGUCGACUCUAGAAAACAUG”, for which the binding signal in the assay with PUM1 PUF domain R4-APC was 1.88 log2 enrichment (interaction score).
Take “GGCUAGAACUAGUGGAUCCCCCGGCGCCCGGCGGCUCGAGCCCGGGUAAGUGUAAAUUGUCUGCAUGCCGCCGGGCGCCAUGCCUGCAGGUCGACUCUAGAAAACAUG”: the binding signal with PUM1 PUF domain R1-GYR is 2.71 log2 enrichment (interaction score).
